Among the data in a collection of fitness landscapes (doi:10.1126/science.1257360) are enrichment ratio values, retold here.

Whole data set: some 140,000 sequences, median “enrichment ratio after two sorts for PhoP signalling” near 0, cut for the highest 2% near 11. The list comes from a sample in which the highest values are over-represented; it also holds similar and randomly drawn sequences.

Sequences and labels used below:
B1: PhoQ; a variant is named by its letters at X, in order, P23837 (parent)
chain: MKKLLRLFFPLSLRVRFLLATAAVVLVLSLAYGMVALIGYSVSFDKTTFRLLRGESNLFYTLAKWENNKLHVELPENIDKQSPTMTLIYDENGQLLWAQRDVPWLMKMIQPDWLKSNGFHEIEADVNDTSLLLSGDHSIQQQLQEVREDDDDAEMTHSVAVNVYPATSRMPKLTIVVVDTIPVELKSSYMVWSWFIYVLSANLLLVIPLLWVAAWWSLRPIEALAKEVRELEEHNRELLNPATTRELTSLVRNLNRLLKSERERYDKYRTTLTDLTHSLKTPLXXLQXXLRSLRSEKMSVSDAEPVMLEQISRISQQIGYYLHRASMRGGTLLSRELHPVAPLLDNLTSALNKVYQRKGVNISLDISPEISFVGEQNDFVEVMGNVLDNACKYCLEFVEISARQTDEHLYIVVEDDGPGIPLSKREVIFDRGQRVDTLRPGQGVGLAVAREITEQYEGKIVAGESMLGGARMEVIFGRQHSAPKDE

In this test the parent is B1. In words: enrichment ratio after two sorts for PhoP signalling (ratio (wild type AVST 3.29)); higher = more functional. The settings on record: with PhoP (E. coli).
Regarding SDVD, the enrichment ratio is at most 0.25.
In the case of FQFY, the enrichment ratio was at most 0.25.
As to YCFT, the enrichment ratio was at most 0.25.
As for QDDD, the enrichment ratio is at most 0.25.
For NLAY, the enrichment ratio is at most 0.25.
With GAMS, the enrichment ratio was at most 0.25.
Consider TPSS, for which the enrichment ratio was at most 0.25.
As for TNLC, the enrichment ratio was determined as 13.5.
With MNLC, the enrichment ratio is 11.7.
For MNLA, the enrichment ratio is at most 0.25.
In the case of GNLC, the enrichment ratio was determined as 4.14.
Regarding MCLC, the enrichment ratio is 1.65.
Then KCLC, with at most 0.25; and RMKH, with at most 0.25; and FPFY, with at most 0.25.
Then FYFF, with at most 0.25.
For the variant FHQK, the enrichment ratio is at most 0.25.
For the variant AGIH, the enrichment ratio amounted to 16.3.
As for ADIH, the enrichment ratio was at most 0.25.
Regarding ANIH, the enrichment ratio is at most 0.25.
Consider YTIH, for which the enrichment ratio was at most 0.25.
Then ATIH, with 25.3; and TGIH, with at most 0.25.
As for HART, the enrichment ratio is at most 0.25.
For the variant WISF, the enrichment ratio was at most 0.25.
For the variant AISF, the enrichment ratio is 13.4.
In the case of AQHF, the enrichment ratio is at most 0.25.
In the case of ADSF, the enrichment ratio was at most 0.25.
With AKSF, the enrichment ratio was 2.49.
As to AQSF, the enrichment ratio came to 11.9.
For PMKN, the enrichment ratio is at most 0.25.
As for SCIV, the enrichment ratio was 1.12.
Consider RGCA, for which the enrichment ratio was at most 0.25.
With AGCK, the enrichment ratio is 16.1.
The figure for GGCA is 6.15.
For RGCE, the enrichment ratio is at most 0.25.
With TGCE, the enrichment ratio stood at 24.6.
Consider AGWM, for which the enrichment ratio is at most 0.25.
Turning to RQKH, the enrichment ratio is at most 0.25.
Regarding AGGM, the enrichment ratio is at most 0.25.
GGCE: the enrichment ratio was at most 0.25.
RQKI: the enrichment ratio was 19.2.
Turning to RQQH, the enrichment ratio was at most 0.25.
As for TGCA, the enrichment ratio came to 19.8.
Then GKAG, with at most 0.25.
Turning to TPNE, the enrichment ratio was at most 0.25.
As to EIDL, the enrichment ratio was at most 0.25.
The figure for VTQY is at most 0.25; for KAGG it is at most 0.25.
On to SNFF, for which the enrichment ratio was at most 0.25.
With AGWI, the enrichment ratio was at most 0.25.
Then AGCA, with 15; and AGDI, with at most 0.25.
For AGVA, the enrichment ratio amounted to 1.62.
Then RGCK, with at most 0.25; and GGCK, with at most 0.25.
As to AGVY, the enrichment ratio was 18.3.
In the case of TGCK, the enrichment ratio was found to be 37.2.
For TGCV, the enrichment ratio was determined as 7.81.
The figure for AGDH is at most 0.25; for AGCV it is 23.6; for TGVY it is 2.88.
For IEAT, the enrichment ratio is at most 0.25.
Regarding WPAK, the enrichment ratio is at most 0.25.
On to GFQM, for which the enrichment ratio was at most 0.25.
The figure for YNLK is at most 0.25; for DYIY it is at most 0.25; for KRVH it is at most 0.25.
For PCSH, the enrichment ratio is at most 0.25.
Consider ESFE, for which the enrichment ratio is at most 0.25.
Consider QFHQ, for which the enrichment ratio is at most 0.25.
For GIIK, the enrichment ratio is at most 0.25.
The figure for IAHY is at most 0.25; for VMDH it is at most 0.25; for AGCL it is 15.2.
Regarding AGWL, the enrichment ratio was at most 0.25.
The figure for AKQM is at most 0.25; for AGCS it is 10.8; for AGCI it is 14.
AGQM: the enrichment ratio was determined as 15.8.
On to TGCM, for which the enrichment ratio was found to be 16.3.
Regarding YWCL, the enrichment ratio is at most 0.25.
For AGCE, the enrichment ratio turned out to be 6.71.
Take AHQM: the enrichment ratio was at most 0.25.
The figure for RGCM is at most 0.25; for QGCM it is 1.34.
As to YRSY, the enrichment ratio is at most 0.25.
Consider NQKY, for which the enrichment ratio was at most 0.25.
The figure for VYPF is 1.11.
Regarding GMYR, the enrichment ratio is at most 0.25.
On to RCYS, for which the enrichment ratio was at most 0.25.
As to YPFH, the enrichment ratio is at most 0.25.
Take YWCQ: the enrichment ratio is at most 0.25.
In the case of ANCM, the enrichment ratio stood at 6.06.
The figure for AGCM is 13.6.
As for AWCM, the enrichment ratio was at most 0.25.
In the case of AGQP, the enrichment ratio was at most 0.25.
AGCQ: the enrichment ratio was determined as 23.
GNWY: the enrichment ratio was at most 0.25.
On to SFTF, for which the enrichment ratio was at most 0.25.
For the variant HKIE, the enrichment ratio was at most 0.25.
As for QMVR, the enrichment ratio is at most 0.25.
Regarding TRVL, the enrichment ratio was 11.6.
The figure for FCVL is 0.336.
VRVL: the enrichment ratio was at most 0.25.
Then FSVL, with 11.7; and SSVL, with 13.8.
Regarding SLVL, the enrichment ratio stood at 1.22.
In the case of SSVA, the enrichment ratio was found to be 10.9.
For the variant KRVL, the enrichment ratio was at most 0.25.
In the case of KSVL, the enrichment ratio was at most 0.25.
Consider SHQM, for which the enrichment ratio amounted to 0.951.
For the variant ITPF, the enrichment ratio is at most 0.25.
Consider PVFC, for which the enrichment ratio is at most 0.25.
In the case of QDST, the enrichment ratio was at most 0.25.
QTQP: the enrichment ratio was at most 0.25.
For ISEK, the enrichment ratio was at most 0.25.
Take KQRD: the enrichment ratio is at most 0.25.
Regarding AYKP, the enrichment ratio is at most 0.25.
The figure for IQCG is at most 0.25.
As for SQCG, the enrichment ratio was 24.3.
For the variant EQCG, the enrichment ratio was at most 0.25.
For the variant SNCG, the enrichment ratio was found to be 13.5.
Then LQCG, with at most 0.25; and SPCG, with 1.67.
In the case of ERSH, the enrichment ratio is at most 0.25.
EHYT: the enrichment ratio was at most 0.25.
On to ADGY, for which the enrichment ratio was at most 0.25.
The figure for LTGY is at most 0.25; for MFGY it is at most 0.25.
For the variant TDGY, the enrichment ratio turned out to be 11.5.
Consider TGGY, for which the enrichment ratio is 7.07.
For STGY, the enrichment ratio is 8.87.
Take NHGY: the enrichment ratio is at most 0.25.
For MTGY, the enrichment ratio was 14.4.
On to MTGR, for which the enrichment ratio is at most 0.25.
Take MEGY: the enrichment ratio was found to be 11.2.
Regarding MMGY, the enrichment ratio was at most 0.25.
On to THGY, for which the enrichment ratio came to 13.8.
The figure for GYHY is at most 0.25; for MGHH it is at most 0.25.
As for LMID, the enrichment ratio was at most 0.25.
FSGY: the enrichment ratio is at most 0.25.
As for GTGY, the enrichment ratio is at most 0.25.
On to YTGY, for which the enrichment ratio was at most 0.25.
On to KSGY, for which the enrichment ratio is at most 0.25.
With TTGY, the enrichment ratio was 20.5.
On to TSGY, for which the enrichment ratio is 14.8.
As to EHTS, the enrichment ratio was at most 0.25.
As for KLNV, the enrichment ratio is at most 0.25.
Take PLEP: the enrichment ratio was at most 0.25.
In the case of KFAF, the enrichment ratio is at most 0.25.
As for KLER, the enrichment ratio turned out to be 0.976.
Regarding LRTC, the enrichment ratio was at most 0.25.
Regarding GPSH, the enrichment ratio is at most 0.25.
With REFT, the enrichment ratio was at most 0.25.
Consider WYPR, for which the enrichment ratio is at most 0.25.
The figure for FIPD is at most 0.25.
In the case of AILL, the enrichment ratio came to 4.86.
As for HYLL, the enrichment ratio was at most 0.25.
On to IALL, for which the enrichment ratio was determined as 8.58.
With HALL, the enrichment ratio was determined as 12.4.
Regarding LFLL, the enrichment ratio was at most 0.25.
As to MKLL, the enrichment ratio came to 11.4.
Then AALL, with 14.9; and HFLL, with at most 0.25; and MYLL, with at most 0.25.
The figure for AKLL is 14.3; for AYLL it is at most 0.25; for ERET it is at most 0.25.
DVMR: the enrichment ratio was at most 0.25.
Then IMCE, with at most 0.25; and DQPA, with at most 0.25.
Turning to YWCG, the enrichment ratio is at most 0.25.
Regarding VLVV, the enrichment ratio was at most 0.25.
The figure for DQYW is at most 0.25; for CFLG it is at most 0.25; for KMML it is at most 0.25.
As to KKLL, the enrichment ratio was at most 0.25.
Turning to TKLL, the enrichment ratio was 16.2.
The figure for HKLL is 1.86; for KMLL it is at most 0.25; for AMLL it is 14.2.
As for NMLL, the enrichment ratio is at most 0.25.
VNCN: the enrichment ratio is at most 0.25.
For GPQD, the enrichment ratio was at most 0.25.
The figure for AVPC is at most 0.25.
The figure for AVWI is at most 0.25.
Then AVMW, with at most 0.25.
As for AVPS, the enrichment ratio was at most 0.25.
For AVSK, the enrichment ratio came to 16.9.
AVMI: the enrichment ratio was 15.6.
In the case of AVSC, the enrichment ratio was determined as 12.2.
The figure for AVTC is 6.81; for AVFQ it is at most 0.25; for AVHP it is at most 0.25.
Regarding AVSQ, the enrichment ratio came to 14.8.
As to AVMV, the enrichment ratio stood at 2.94.
